# Screen size: about 330,000 compounds; about 300 (0.091%) were called active. Not shown: some 4% with an inconclusive outcome. The call rests on the fitted dose curve; in most records, active means well fitted inhibition curve with a large enough effect; inconclusive means small, poorly fitted or top-dose-only effect, or effect the other way, or another doubt; inactive means no such curve, though single readings can be large or run the other way. For the sample, actives were picked, then their nearest neighbours and some compounds at random.
# Biological target: Lysosomal acid glucosylceramidase (Homo sapiens) (UniProt P04062)
# Test: qHTS Assay for Inhibitors and Activators of N370S glucocerebrosidase as a Potential Chaperone Treatment of Gaucher Disease;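 on activity change, negative = inhibition: 0% = full enzyme activity and -100% = no enzyme basal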
# Conditions: N370S GC spleen homogenate, 4MU-glucoside fluorescence; series mostly up to 59.4 µM; activity change, negative = inhibition: at the top concentration
# Potency means the concentration at half of the fitted maximal effect.
SMILES,"activity change, negative = inhibition",Potency
COc1ccccc1CNS(=O)(=O)c1cc(C(=O)NCc2ccccn2)c(Cl)cc1Cl,-9.28% (inactive),–
CCOC(=O)C1=C(C)NC2=C(C(=O)CC(C)(C)C2)C1c1ccsc1 (configuration not stated),0.443% (inactive),–
COC(=O)NC(c1ccccc1)[C@]1(C(C)=O)CCCC1=O (some centres not stated),0.29% [at 12.8 µM] (inactive),–
Cc1cc(C)cc(C#CC2C=CC(Oc3ccc(C4CCCC4)cc3)C(CO)O2)c1 (configuration not stated),7.35% [at 12.8 µM] (inactive),–
CC1(C)OC(C(O)(c2ccccc2)c2ccccc2)C(C(O)(c2ccccc2)c2ccccc2)O1 (configuration not stated),-1.37% [at 12.8 µM] (inactive),–
CCOCCOC(=O)C(C)Oc1ccc(Oc2ncc(C(F)(F)F)cc2Cl)cc1 (configuration not stated),-1.23% (inactive),–
CCCn1c(-c2ccc(F)cc2)nc2c(NCC3CCCN3CC)nc(C)nc21 (configuration not stated),3.01% (inactive),–
CCCCC/C=C\C[C@H](O)/C=C/C=C/C=C/[C@@H](O)CCCC(=O)O,-0.244% (inactive),–
CNC(=O)C1CC(=O)N(c2ccc(OCC(=O)Nc3ccccc3C)cc2)C1 (configuration not stated),-0.727% (inactive),–
COC(=O)C1(Cc2ccccc2)C=C2C(=C(C)C(=O)C2C)CN1 (configuration not stated),-2.63% (inactive),–
COc1ccc(-c2nc(-c3ccccc3)oc2Nc2ccc3ccccc3c2)cc1,0.754% (inactive),–
CN1CCN(S(=O)(=O)c2ccc(N3CCN(c4ccccc4O)CC3)c([N+](=O)[O-])c2)CC1,-19% (inactive),–
Cc1ccc(C(=O)NCCN2CCOCC2)cc1C,0.992% (inactive),–
COc1cccc([C@@H]2Oc3ccc(Br)cc3C(=O)[C@H]2OC(=O)NCc2ccc3c(c2)OCO3)c1,7.03% (inactive),–
CCOc1[nH]n(-c2ccc(Cl)cc2)c(=O)c1C=Nc1ccc(O)cc1,inactive,–
Cc1ccc(NC(=O)Cn2c(C)csc2=O)cc1,0.884% (inactive),–

SMILES,"activity change, negative = inhibition",Potency
CC(=O)N1[C@H](C)C=C[C@]1(Cc1ccccc1)C(=O)NCc1ccccn1,7.18% (inactive),–
COc1ccc(C2/C=C\CN(C(=O)c3ccc(C)cc3)C(Cc3ccccc3)C(=O)N2Cc2ccc(F)cc2)cc1 (configuration not stated),-6.74% (inactive),–
Cc1cc(C)cc(NC(=O)C(c2ccccc2)N2CCN(CC(=O)N3CCCC3)CC2)c1 (configuration not stated),-10.5% (inactive),–
Cc1cc(C)n2nc(C(=O)Nc3cccc(S(=O)(=O)N4CCOCC4)c3)nc2n1,2.72% (inactive),–
COc1ccc(-c2nc3c(c4c2C[C@H](c2ccccc2)OC4)CN(S(=O)(=O)c2c(C)noc2C)CC3)c(C)c1,-9.78% [at 12.8 µM] (inactive),–
COC(=O)N1C(/C=C/C=C/c2ccc(OC)cc2)=Cc2ccccc2C1CC(C)=O (configuration not stated),-10.4% [at 12.8 µM] (inactive),–
COc1ccc(C2C(C#N)=C(/N=C/N3CCOCC3)OC3=C2C(=O)CC(C)(C)C3)cc1OC (configuration not stated),12.4% (inactive),–
Oc1ccc(N=Cc2c(O)ccc3ccccc23)cc1,–,12.6 µM (active)
Cc1cccc(N2CCN(S(=O)(=O)c3ccc(-c4cc(C)no4)s3)CC2C)c1 (configuration not stated),-0.877% (inactive),–
CCN(C(=O)COC(=O)CCOc1cccc(C)c1)c1c(N)n(Cc2ccccc2)c(=O)[nH]c1=O,-8.31% (inactive),–
COc1cccc([C@H]2Oc3ccc(OC)cc3/C(=N\OCC[C@@H]3C=C[C@H](OC(C)=O)[C@H](COC(C)=O)O3)[C@@H]2O)c1,10.4% [at 12.8 µM] (inactive),–
CC(C)=CCC[C@]1(C)[C@@H](CC=C(C)C)C[C@@]2(CC=C(C)C)C(=O)[C@]1(C(=O)C(C)C)C(=O)C(CC=C(C)C)=C2O,-4.71% (inactive),–
Cn1c2cc(B(O)O)sc2c2cnn(Cc3ccccc3F)c(=O)c21,-12.5% (inactive),–
CCN(CC)CCCCn1c(-c2ccccc2)nc2c(N3CCOCC3)nc(C)nc21,-6.36% (inactive),–
CCOc1ccc(N(CC(=O)Nc2ccccc2F)S(=O)(=O)c2c(C)[nH]c(=O)[nH]c2=O)cc1,–,3.16 µM (active)
O=C(CN1CCCCC1)Nc1ccccc1C(=O)NC1CC1,-15.8% (inactive),–
